# Experimental data as given in PubChem BioAssay (EPA / NIEHS).
# “And” between values parts separate entries of the source, which are not always exact repeats. Equal values may be shown once. Inconclusive results are not listed. The source holds several records for some structures; these can differ, active in one and inactive in another. The source made the active and inactive calls. Rule for the calls: active = hit-call score of the fitted dose curve at least 0.9, where 1 is the maximum; inconclusive = response in the unintended direction; inactive = score below 0.9.
# Legend:
# [1] = ACEA_AR_antagonist_AUC_viability: ACEA Biosciences xCELLigence Real-Time Cell Analysis on Androgen Receptor Antagonism for Viability (AID 2283776);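 note: 22Rv1 human prostate cancer cells growing on impedance electrode plates; area under impedance growth curve at 80 h after dosing as viability; hits lower the growth signal relative to DMSO meaning cytotoxicity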
# How it was run: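 22Rv1 prostate cells, continuous dosing up to 100 uM final (0.5% DMSO max), duplicate plates. Growth measured by impedance; AUC at 80 h, loss of signal vs DMSO.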
# AR (gene 367) [2] = biological target: AR (gene 367) (UniProt P10275); experiment: ACEA_AR_antagonist_80hr: ACEA Biosciences xCELLigence Real-Time Cell Analysis on Androgen Receptor Antagonism for Proliferation (AID 2283787);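 note: 22Rv1 human prostate cancer cells with growth followed by electrical impedance; hits lower the impedance growth signal relative to DMSO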
# Sequence of AR (gene 367) (P10275 whole entry, looked up): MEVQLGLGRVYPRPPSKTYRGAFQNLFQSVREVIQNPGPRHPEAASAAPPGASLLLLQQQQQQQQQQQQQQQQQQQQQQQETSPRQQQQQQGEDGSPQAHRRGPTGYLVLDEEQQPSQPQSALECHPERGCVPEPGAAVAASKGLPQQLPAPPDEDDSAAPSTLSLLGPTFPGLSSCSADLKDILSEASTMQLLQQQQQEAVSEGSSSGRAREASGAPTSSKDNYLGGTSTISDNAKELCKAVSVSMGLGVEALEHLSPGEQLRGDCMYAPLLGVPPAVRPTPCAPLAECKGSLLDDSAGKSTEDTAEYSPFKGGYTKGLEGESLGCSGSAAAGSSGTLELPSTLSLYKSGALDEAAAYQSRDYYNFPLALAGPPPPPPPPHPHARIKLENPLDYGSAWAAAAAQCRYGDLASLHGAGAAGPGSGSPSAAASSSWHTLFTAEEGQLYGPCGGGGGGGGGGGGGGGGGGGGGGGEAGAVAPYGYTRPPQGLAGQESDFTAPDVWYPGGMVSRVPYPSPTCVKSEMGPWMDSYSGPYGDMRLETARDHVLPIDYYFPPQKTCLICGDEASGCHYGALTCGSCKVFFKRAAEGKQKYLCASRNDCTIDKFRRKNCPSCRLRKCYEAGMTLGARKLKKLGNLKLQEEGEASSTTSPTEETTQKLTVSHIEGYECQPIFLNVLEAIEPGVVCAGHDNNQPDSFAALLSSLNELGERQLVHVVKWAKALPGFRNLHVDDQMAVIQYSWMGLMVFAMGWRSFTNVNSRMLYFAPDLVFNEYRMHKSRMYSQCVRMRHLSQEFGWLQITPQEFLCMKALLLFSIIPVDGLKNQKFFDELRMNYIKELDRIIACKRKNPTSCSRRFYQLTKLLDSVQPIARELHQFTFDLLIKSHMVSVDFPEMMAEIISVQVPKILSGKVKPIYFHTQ
# How it was run: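 Impedance-based real-time growth of 22Rv1 prostate cells, read 80 h after dosing. Eight concentrations, 1:4 series, top 100 uM final (0.5% DMSO), n = 2; signal decrease scored against DMSO.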
# [3] = ACEA_ER_AUC_viability: ACEA Biosciences xCELLigence Real-Time Cell Analysis on Estrogen Receptor Agonism for Viability (AID 2283782);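 note: hit means loss of impedance signal meaning reduced cell growth or viability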
# How it was run: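 Viability endpoint: reduced impedance area under the curve relative to DMSO, recorded by real-time electrode sensing over ~80 h of continuous exposure. Duplicate plates of T47D in hormone-depleted medium; eight concentrations, 1:4 dilutions, 100 uM maximum.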
# [4] = STM_H9_NormalizedViability: Cytotoxicity Assessment at 120 hours in the Stemina devTOX quickPredict H9 human embryonic stem cell (hESC)-based Assay (AID 2283784)
# How it was run: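 Here, H9 cells received test compound with daily medium renewal. Each plate included methotrexate references (1uM, 5 nM), 0.1% DMSO and media blanks; CellTiter-Fluor RFU was normalized to DMSO.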
# AR (gene 367) [5] = biological target: AR (gene 367) (UniProt P10275); experiment: ACEA_AR_agonist_80hr: ACEA Biosciences xCELLigence Real-Time Cell Analysis on Androgen Receptor Agonism for Proliferation (AID 2283783);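 note: hits increase impedance growth signal above DMSO baseline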
# How it was run: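 Eight concentrations, 1:4 serial dilution from a 100 uM final top, in biological duplicate. Impedance-based real-time growth of 22Rv1 cells after overnight baseline, recorded hourly and read at 80 hours. Controls: testosterone, MG132, assay media.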
# [6] = biological target: chicken Estrogen Receptor (ESR1), ESR1 (gene 396099) (UniProt P06212); experiment: ATG_chERa_XSP1: Attagene TRANS-FACTORIAL Multi-Species (XSP1) HepG2 Assay for chicken Estrogen Receptor (ESR1) (AID 2283779)
# Sequence of chicken Estrogen Receptor (ESR1), ESR1 (gene 396099) (P06212 whole entry, looked up, the tested form may be a part): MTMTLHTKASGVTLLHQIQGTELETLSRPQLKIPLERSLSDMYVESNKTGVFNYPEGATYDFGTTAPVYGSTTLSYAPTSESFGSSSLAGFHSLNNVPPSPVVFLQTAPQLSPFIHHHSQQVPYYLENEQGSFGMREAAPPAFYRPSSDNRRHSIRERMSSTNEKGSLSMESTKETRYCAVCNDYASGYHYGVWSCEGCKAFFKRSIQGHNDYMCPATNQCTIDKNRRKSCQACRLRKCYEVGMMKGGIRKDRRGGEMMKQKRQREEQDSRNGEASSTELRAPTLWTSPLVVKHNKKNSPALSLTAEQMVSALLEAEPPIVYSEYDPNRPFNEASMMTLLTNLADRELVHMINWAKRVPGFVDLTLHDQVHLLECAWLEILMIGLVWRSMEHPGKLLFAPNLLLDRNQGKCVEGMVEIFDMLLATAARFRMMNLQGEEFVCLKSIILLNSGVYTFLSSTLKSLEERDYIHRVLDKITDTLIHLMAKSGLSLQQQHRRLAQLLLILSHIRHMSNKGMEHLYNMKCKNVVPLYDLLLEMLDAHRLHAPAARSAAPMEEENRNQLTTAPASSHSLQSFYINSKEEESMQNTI
# How it was run: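 Trans-activation of an exogenous chicken ERα–Gal4 chimera read as reporter transcript (RT-PCR, fluorescent labeling, capillary electrophoresis) after 24 h compound exposure of transfected HepG2; medium held 3 nM 6-alpha-fluorotestosterone. Positive-direction fit against DMSO.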
# [7] = biological target: Estrogen receptor (Homo sapiens) (UniProt P03372); experiment: ATG_hERa_XSP1: Attagene TRANS-FACTORIAL Multi-Species (XSP1) HepG2 Assay for human Estrogen Receptor (ESR1) (AID 2283780)
# Sequence of Estrogen receptor (Homo sapiens) (P03372 whole entry, looked up, the tested form may be a part): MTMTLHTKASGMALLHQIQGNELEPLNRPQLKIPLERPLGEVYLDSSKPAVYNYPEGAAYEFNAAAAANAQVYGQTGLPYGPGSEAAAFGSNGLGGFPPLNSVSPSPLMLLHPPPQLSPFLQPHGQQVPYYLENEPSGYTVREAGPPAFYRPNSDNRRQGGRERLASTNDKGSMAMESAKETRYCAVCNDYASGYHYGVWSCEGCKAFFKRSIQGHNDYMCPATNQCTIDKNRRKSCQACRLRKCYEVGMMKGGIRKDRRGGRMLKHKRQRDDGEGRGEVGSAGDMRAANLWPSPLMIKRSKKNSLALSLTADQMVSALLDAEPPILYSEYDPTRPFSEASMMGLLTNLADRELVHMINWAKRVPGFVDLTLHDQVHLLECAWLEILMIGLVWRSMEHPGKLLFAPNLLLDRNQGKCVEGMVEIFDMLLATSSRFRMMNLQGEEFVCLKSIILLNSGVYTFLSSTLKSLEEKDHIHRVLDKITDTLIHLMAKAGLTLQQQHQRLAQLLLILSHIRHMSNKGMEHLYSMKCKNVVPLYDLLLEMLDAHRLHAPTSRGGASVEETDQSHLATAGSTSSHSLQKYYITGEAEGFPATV
# How it was run: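 Reporter transcripts from multiplexed GAL4-UAS units driven by NR-Gal4 chimeras in transiently transfected HepG2 were measured by RT-PCR with capillary electrophoresis 24 h post-dose, with 3 nM 6-alpha-fluorotestosterone present; gain-of-signal relative to DMSO.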
# [8] = ATG_M_06_XSP1: Attagene TRANS-FACTORIAL Multi-Species (XSP1) HepG2 Assay for M06 Transcription Factor (Internal Marker) (AID 2283790)
# How it was run: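 This background-control readout tracks M06 reporter mRNA, measured by RT-PCR and capillary electrophoresis. HepG2 cells transiently carrying the GAL4-UAS reporter panel were dosed for 24 h with 3 nM 6-alpha-fluorotestosterone added for partial AR stimulation; increases were scored relative to DMSO.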
# [9] = ATG_M_61_XSP1: Attagene TRANS-FACTORIAL Multi-Species (XSP1) HepG2 Assay for M61 Transcription Factor (Internal Marker) (AID 2283797)
# How it was run: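 Background-control readout: reporter transcripts measured by RT-PCR and capillary electrophoresis 24 h after dosing transiently transfected HepG2 multi-reporter cells, with 3 nM 6-alpha-fluorotestosterone present. Fitted in the positive direction relative to DMSO.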
# [10] = biological target: Peroxisome proliferator-activated receptor gamma (Homo sapiens) (UniProt P37231); experiment: ATG_hPPARg_XSP1: Attagene TRANS-FACTORIAL Multi-Species (XSP1) HepG2 Assay for human Peroxisome Proliferator-activated Receptor gamma (PPARg) (AID 2283800)
# Sequence of Peroxisome proliferator-activated receptor gamma (Homo sapiens) (P37231 whole entry, looked up, the tested form may be a part): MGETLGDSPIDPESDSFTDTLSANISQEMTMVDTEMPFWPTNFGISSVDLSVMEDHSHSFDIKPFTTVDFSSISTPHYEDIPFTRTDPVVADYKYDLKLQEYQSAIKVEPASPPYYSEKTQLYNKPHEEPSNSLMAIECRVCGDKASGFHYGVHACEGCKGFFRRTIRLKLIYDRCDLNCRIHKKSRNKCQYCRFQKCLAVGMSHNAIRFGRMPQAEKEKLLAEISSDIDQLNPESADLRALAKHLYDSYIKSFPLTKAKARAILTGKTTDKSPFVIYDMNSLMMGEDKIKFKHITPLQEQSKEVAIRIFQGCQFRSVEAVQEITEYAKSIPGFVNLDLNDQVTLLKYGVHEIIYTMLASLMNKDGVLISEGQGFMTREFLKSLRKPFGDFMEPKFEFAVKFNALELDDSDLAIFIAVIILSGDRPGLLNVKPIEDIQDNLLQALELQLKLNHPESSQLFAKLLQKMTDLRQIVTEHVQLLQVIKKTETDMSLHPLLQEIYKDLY
# How it was run: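 Reporter mRNA induction, measured by RT-PCR with capillary electrophoresis 24 h after dosing, scored as gain over DMSO. Transfected HepG2 cells express exogenous NR-Gal4 chimeras driving GAL4-UAS reporters; medium includes 3 nM 6-alpha-fluorotestosterone.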
# [11] = system: zebrafish Peroxisome Proliferator-activated Receptor gamma (PPARg), gene 557037; experiment: ATG_zfPPARg_XSP1: Attagene TRANS-FACTORIAL Multi-Species (XSP1) HepG2 Assay for zebrafish Peroxisome Proliferator-activated Receptor gamma (PPARg) (AID 2283801)
# How it was run: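 Trans-activation readout of chimeric zebrafish PPARg–GAL4 in transiently transfected human HepG2 cells, 24 h chemical exposure (medium includes 3 nM 6-alpha-fluorotestosterone). Reporter transcripts measured by RT-PCR and capillary electrophoresis, fitted as gain over DMSO.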
# [12] = biological target: mouse Peroxisome Proliferator-activated Receptor gamma (PPARg), Pparg (gene 19016) (UniProt P37238); experiment: ATG_mPPARg_XSP1: Attagene TRANS-FACTORIAL Multi-Species (XSP1) HepG2 Assay for mouse Peroxisome Proliferator-activated Receptor gamma (PPARg) (AID 2283802)
# Sequence of mouse Peroxisome Proliferator-activated Receptor gamma (PPARg), Pparg (gene 19016) (P37238 whole entry, looked up, the tested form may be a part): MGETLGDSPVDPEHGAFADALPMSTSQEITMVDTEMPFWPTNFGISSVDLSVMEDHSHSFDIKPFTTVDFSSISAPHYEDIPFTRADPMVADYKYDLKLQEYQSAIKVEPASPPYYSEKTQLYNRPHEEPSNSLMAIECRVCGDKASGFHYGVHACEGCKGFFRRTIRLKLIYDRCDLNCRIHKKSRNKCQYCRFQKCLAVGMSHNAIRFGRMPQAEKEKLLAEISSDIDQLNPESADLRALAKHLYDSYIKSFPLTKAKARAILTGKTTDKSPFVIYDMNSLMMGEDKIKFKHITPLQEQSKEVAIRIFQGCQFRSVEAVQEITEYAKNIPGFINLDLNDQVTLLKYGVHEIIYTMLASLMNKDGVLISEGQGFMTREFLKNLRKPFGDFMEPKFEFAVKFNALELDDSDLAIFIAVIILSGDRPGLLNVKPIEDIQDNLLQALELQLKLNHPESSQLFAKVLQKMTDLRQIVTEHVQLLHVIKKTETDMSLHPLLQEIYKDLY
# How it was run: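 Readout is reporter mRNA induction, measured by RT-PCR with 6-FAM labelling, HpaI digestion and capillary electrophoresis, 24 h post-dose relative to DMSO. Transient multi-reporter transfection of human HepG2 with mouse PPARg–GAL4 fusion; 3 nM 6-alpha-fluorotestosterone included.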
# [13] = system: frog Estrogen Receptor (ESR1), gene 398734; experiment: ATG_frER1_XSP1: Attagene TRANS-FACTORIAL Multi-Species (XSP1) HepG2 Assay for frog Estrogen Receptor (ESR1) (AID 2283777)
# How it was run: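 HepG2 cells transiently transfected with GAL4-UAS reporter units and frog ER–Gal4 chimera were dosed for 24 h with 3 nM 6-alpha-fluorotestosterone present. Reporter mRNA was measured by RT-PCR and capillary electrophoresis; gain of signal fitted versus DMSO.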
# [14] = system: zebrafish Estrogen Receptor (ESR2A), gene 317734; experiment: ATG_zfER2a_XSP1: Attagene TRANS-FACTORIAL Multi-Species (XSP1) HepG2 Assay for zebrafish Estrogen Receptor (ESR2A) (AID 2283778)
# How it was run: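 Reporter transcripts were quantified by RT-PCR, 6-FAM labelling, HpaI digestion and capillary electrophoresis after 24 h dosing. The cells were HepG2 transiently carrying a zebrafish ER2a–Gal4 construct plus multiplexed UAS reporters; medium contained 3 nM 6-alpha-fluorotestosterone.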
# [15] = system: turtle Estrogen Receptor (ESR1), gene 101933533; experiment: ATG_trERa_XSP1: Attagene TRANS-FACTORIAL Multi-Species (XSP1) HepG2 Assay for turtle Estrogen Receptor (ESR1) (AID 2283781)
# How it was run: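 Transactivation measured 24 h post-dose as reporter mRNA (RT-PCR, fluorescent capillary electrophoresis) from an NR-Gal4 turtle ER construct in HepG2. Medium included 3 nM 6-alpha-fluorotestosterone; increase over DMSO fitted.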
# [16] = system: turtle Androgen Receptor (AR), gene 101947425; experiment: ATG_trAR_XSP1: Attagene TRANS-FACTORIAL Multi-Species (XSP1) HepG2 Assay for turtle Androgen Receptor (AR) (AID 2283786)
# How it was run: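 Partial androgen stimulation is provided by 3 nM 6-alpha-fluorotestosterone in a multi-species trans-factorial panel expressing a turtle AR–GAL4 fusion in HepG2. After 24 h, reporter mRNA is measured by RT-PCR and capillary electrophoresis and fitted upward against DMSO.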
# [17] = biological target: Estrogen receptor beta (Homo sapiens) (UniProt Q92731); experiment: ATG_hERb_XSP1: Attagene TRANS-FACTORIAL Multi-Species (XSP1) HepG2 Assay for human Estrogen Receptor (ESR2) (AID 2283788)
# Sequence of Estrogen receptor beta (Homo sapiens) (Q92731 whole entry, looked up, the tested form may be a part): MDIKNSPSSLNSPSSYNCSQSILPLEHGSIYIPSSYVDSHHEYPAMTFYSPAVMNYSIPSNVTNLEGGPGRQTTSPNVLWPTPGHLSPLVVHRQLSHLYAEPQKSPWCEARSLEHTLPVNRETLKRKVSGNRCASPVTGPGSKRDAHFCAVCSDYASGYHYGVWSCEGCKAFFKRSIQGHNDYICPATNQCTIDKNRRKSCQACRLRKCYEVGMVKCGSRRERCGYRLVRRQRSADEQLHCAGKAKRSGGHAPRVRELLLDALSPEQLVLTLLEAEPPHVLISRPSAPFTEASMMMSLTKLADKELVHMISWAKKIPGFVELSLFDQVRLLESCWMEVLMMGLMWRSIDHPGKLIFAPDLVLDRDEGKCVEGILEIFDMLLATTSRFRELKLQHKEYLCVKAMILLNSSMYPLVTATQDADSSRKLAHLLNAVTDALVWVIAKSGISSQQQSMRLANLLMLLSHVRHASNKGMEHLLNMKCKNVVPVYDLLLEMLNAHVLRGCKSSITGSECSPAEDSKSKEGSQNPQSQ
# How it was run: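 HepG2 cells transiently transfected with multiplexed GAL4-UAS reporter units carrying chimeric human ERβ-Gal4; 24 h compound exposure with 3 nM 6-alpha-fluorotestosterone present. Reporter mRNA quantified by RT-PCR, FAM labelling and capillary electrophoresis; gain-of-signal fitted versus DMSO.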
# [18] = ATG_M_19_XSP1: Attagene TRANS-FACTORIAL Multi-Species (XSP1) HepG2 Assay for M19 Transcription Factor (Internal Marker) (AID 2283798)
# How it was run: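 Readout is reporter mRNA induction quantified via RT-PCR, 6-FAM labeling, HpaI digestion and capillary electrophoresis, fitted in the positive direction versus DMSO baseline. Transfected HepG2 cells exposed 24 h, medium including 3 nM 6-alpha-fluorotestosterone.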
# [19] = ATG_M_32_XSP1: Attagene TRANS-FACTORIAL Multi-Species (XSP1) HepG2 Assay for M32 Transcription Factor (Internal Marker) (AID 2283799)
# How it was run: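 Reporter transcripts from the M32 internal-control unit measured by RT-PCR, FAM labelling, HpaI digestion and capillary electrophoresis after 24 h compound exposure of transfected HepG2, 3 nM 6-alpha-fluorotestosterone included; DMSO baseline, positive-direction fit.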
smiles,measurement,setting,value
CC(C)(OO)c1ccccc1,outcome,[1],inactive
CC(C)c1cccc(C(C)C)c1O,outcome,[1],inactive
same,outcome,AR (gene 367) [2],inactive
CC(C)(c1ccccc1)c1ccc(O)c(C(C)(C)c2ccccc2)c1,AC50,[1],12.8 µM (active)
same,AC50,[3],8.68 µM (active)
C[C@@H]1C[C@@H]([C@H](O)CC2CC(=O)NC(=O)C2)C(=O)[C@@H](C)C1,AC50,[1],1.35 µM (active)
same,AC50,[4],2.46 µM (active)
C=C(C)C(=O)[O][Sn]([CH2]CCC)([CH2]CCC)[CH2]CCC,AC50,[1],1.35 µM (active)
same,AC50,[3],1.43 µM (active)
same,AC50,[4],0.713 µM (active)
c1cc[c]([Hg][c]2ccccc2)cc1,AC50,[1],16.6 µM (active)
same,AC50,[3],36.3 µM (active)
same,outcome,AR (gene 367) [5],inactive
same,AC50,AR (gene 367) [2],21.9 µM (active)
NC(=O)O,outcome,[3],inactive
C[C@H]1CCCC(=O)CCC/C=C/c2cc(O)cc(O)c2C(=O)O1,AC50,[1],31.3 µM (active) and 9.08 µM (active)
same,outcome,AR (gene 367) [5],inactive
same,AC50,AR (gene 367) [2],13.9 µM (active)
Nc1ccc(Cl)cc1C(=O)c1ccccc1,outcome,[3],inactive
Cc1ccccc1N,outcome,[1],inactive
same,AC50,[3],0.893 µM (active)
same,outcome,[3],inactive
COP(=S)(OC)Oc1ccc(Sc2ccc(OP(=S)(OC)OC)cc2)cc1,outcome,[1],inactive
same,outcome,AR (gene 367) [2],inactive
COc1cc2c(cc1OC)[C@@]13CCN4CC5=CCO[C@H]6CC(=O)N2[C@H]1[C@H]6[C@H]5C[C@H]43,outcome,[3],inactive
COP(=O)(OC)O/C(=C\Cl)c1cc(Cl)c(Cl)cc1Cl,outcome,[6],inactive
same,outcome,[7],inactive
same,AC50,[3],58.1 µM (active)
same,outcome,AR (gene 367) [2],inactive
same,outcome,[8],inactive
same,outcome,[9],inactive
same,AC50,[10],14 µM (active)
same,outcome,[11],inactive
same,AC50,[12],32.3 µM (active)
CCOP(=S)(OCC)Oc1nc(Cl)c(Cl)cc1Cl,AC50,[1],63.3 µM (active)
same,AC50,[3],87.6 µM (active)
same,AC50,AR (gene 367) [2],74.9 µM (active)
COC(=O)c1sccc1S(=O)(=O)NC(=O)Nc1nc(C)nc(OC)n1,outcome,[1],inactive
same,outcome,[3],inactive
C[C@]12CCC(=O)C[C@@H]1CC[C@@H]1[C@@H]2CC[C@]2(C)[C@@H](O)CC[C@@H]12,outcome,[13],inactive
same,AC50,[14],0.851 µM (active)
same,outcome,[6],inactive
same,outcome,[15],inactive
same,AC50,[16],0.168 µM (active)
same,outcome,[17],inactive
same,outcome,[18],inactive
same,outcome,[19],inactive
CC(=O)[O][Hg][c]1ccccc1,AC50,[1],1.63 µM (active)
same,AC50,[4],0.387 µM (active)
same,AC50,AR (gene 367) [2],1.21 µM (active)
Clc1ccc(COC(Cn2ccnc2)c2ccc(Cl)cc2Cl)cc1 (configuration not stated),AC50,[1],7.1 µM (active)
same,AC50,AR (gene 367) [2],8.61 µM (active)
